Data taken from publication PMC7826789 (International Journal of Molecular Sciences, 2021).

system: T1, ASK2; conditions: Compound Concentration (nM):1000
T1 construct: gene MAP3K6
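Also: KINOMEscan scanMAX binding as percent activity remaining versus control; lower means stronger binding.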

SMILES | Percent Control
NS(=O)(=O)c1ccc(Nc2ncc(-c3ccccc3)o2)cc1 [GW572399X] | 77%
COc1cc2ncn(-c3cc(O[C@H](C)c4ccccc4Cl)c(C(N)=O)s3)c2cc1OC [GSK237701A] | 97%
Nc1ncnc2occ(-c3ccc(NC(=O)Nc4cc(C(F)(F)F)ccc4F)cc3)c12 [GW770249X] | 80%
NS(=O)(=O)c1ccc(N/N=C2\C(=O)Nc3ccc(C(=O)NCCc4c[nH]cn4)cc32)cc1 [GW300660X] | 65%

system: AURKA; conditions: Compound Concentration (nM):1000

SMILES | Percent Control
Cl.O=C(Nc1ccc(Oc2ccc3[nH]c(NC(=O)c4ccco4)nc3c2)cc1)Nc1cc(C(F)(F)F)ccc1F [GW683134A] | 98%
O=C(Nc1n[nH]c2nc(-c3ccc(O)cc3)c(Br)cc12)C1CC1 [SB-725317] | 100%
COc1cc2ncnc(Nc3ccc4c(cnn4Cc4ccccc4)c3)c2cc1OC.Cl [GW282449A] | 100%
CN(C)CCNC(=O)Nc1ccc(N(C)c2ccnc(Nc3ccc(CS(C)(=O)=O)cc3)n2)cc1.Cl [GW830900A] | 8.8%
CC1=C(C(=O)Nc2ccc3[nH]ncc3c2)C(c2ccc(Cl)c(Cl)c2)CC(=O)N1 (centres unmarked) [GSK299115A] | 45%
COc1ccc(COc2ccc(Cc3cnc(N)nc3N)cc2OC)cc1 [GW632580X] | 76%
CCS(=O)(=O)c1ccc(OC)c(Nc2ncc(-c3cccc(F)c3)o2)c1 [GW621970X] | 100%
COc1cc(/C=N/Nc2ncnc3[nH]ncc23)ccc1O [GW578748X] | 41%
C/C(Nc1ccc(S(N)(=O)=O)cc1)=C1/C(=O)Nc2ccccc21 [GW335962X] | 66%
CN1CCN(C(=O)c2ccc(NC(=O)Nc3ccc(N(C)c4ccnc(Nc5ccc(CS(C)(=O)=O)cc5)n4)cc3)cc2)CC1.Cl [GW830263A] | 0%
CC1=C(C(=O)Nc2ccc3[nH]ncc3c2)C(c2ccc3ccccc3c2)CC(=O)N1 (centres unmarked) [GSK270822A] | 39%
COc1ccc2cc(-c3c(-c4ccncc4)nc(-c4ccc(S(C)(=O)=O)cc4C)n3C)ccc2c1 [SB-633825] | 87%
COc1ccccc1-c1cc(/C=C2\C(=O)Nc3ncc(Br)cc32)cc(Br)c1O [GW442130X] | 25%
NS(=O)(=O)c1ccc(N/N=C2\C(=O)Nc3ccc(C(=O)NCc4ccncc4)cc32)cc1 [GW300657X] | 57%
Cl.O=C(O[C@H]1CN[C@H](C#Cc2cc3ncnc(Nc4ccc5c(cnn5Cc5ccccc5)c4)c3s2)C1)N1CCOCC1 [GSK200398A] | 71%
Cl.O=S1CCN(Cc2ccc(-c3ccc4ncnc(Nc5ccc(OCc6ccccc6)c(F)c5)c4c3)o2)CC1 [GW576924A] | 100%
Cl.c1ccc(Cc2nc3ccc(Nc4ncnc5ccccc45)cc3[nH]2)cc1 [GR269666A] | 100%
COc1cccc(-c2c[nH]c3c(N/N=C/c4ccncc4)ncnc23)c1 [GW814408X] | 82%
Cl.O=C(Nc1ccc(Oc2ccc3[nH]c(NC(=O)c4ccccc4)nc3c2)cc1)Nc1cc(C(F)(F)F)ccc1F [GW709042A] | 82%
CCn1c(-c2nonc2N)nc2c(C#CC(C)(C)O)nc(OCCNC)cc21.Cl [GSK949675] | 90%

SMILES | Percent Control
CN(C)c1cc2c(Nc3ccc4c(cnn4Cc4ccccc4)c3)ncnc2cn1 [GW282974X] | 74%
C[C@@H](Oc1cc(-n2cnc3ccc(OC4CCN(C)CC4)cc32)sc1C(N)=O)c1ccccc1Cl [GSK579289A] | 76%
CCc1ccc(Oc2nccc(-c3c(-c4ccc(F)cc4)ncn3C3CCNCC3)n2)cc1 [SB-242719] | 81%
NS(=O)(=O)c1ccc(N/N=C2\C(=O)Nc3ccc(-c4cnco4)cc32)cc1 [GW276655] | 70%
COc1cc(C)c(N(C)C(=O)CN(C)C)cc1Nc1nc(Nc2cccc(F)c2C(N)=O)c2cc[nH]c2n1 [GSK2219385] | 85%
COc1ccc2[nH]c3c4[nH]c5ccc(OC)cc5c4c4c(c3c2c1)C(=O)NC4=O [GW296115X] | 57%
COc1cc(C=NNc2ncnc3c2cnn3-c2ccccc2)ccc1O [GW513184X] | 33%
NS(=O)(=O)c1ccc(N/N=C2\C(=O)Nc3ccc(Cl)cc32)cc1 [GW280670X] | 91%
COc1cc(N2CCN(C(C)C)CC2)ccc1Nc1nc(Nc2ccc(F)cc2C(=O)NC[C@@H](O)CO)c2cc[nH]c2n1 [GSK1392956A] | 95%
Cc1cc(O)cc(C)c1/C=C/c1cncc(C(N)=O)c1 [GW435821X] | 85%
COC(=O)Nc1nc2ccc(Oc3ccc(NC(=O)Nc4cc(C(F)(F)F)ccc4F)cc3)cc2s1.Cl [GW693917A] | 71%
CC(C)COC(=O)c1ccc2c(c1)/C(=C/Nc1ccc(S(N)(=O)=O)cc1)C(=O)N2 [GW416981X] | 66%
CCS(=O)(=O)c1ccc(OC)c(Nc2ncc(-c3cccc(OC)c3)o2)c1 [GW580509X] | 88%
COc1cccc(-n2ncc3c(N/N=C/c4ccncc4)ncnc32)c1 [GW784752X] | 69%
COc1ccc2c(-c3ccnc(Nc4cccc(OC(F)(F)F)c4)n3)cnn2n1 [GW810372X] | 100%
O=C1Nc2ccc(C(=O)c3ccco3)cc2C1=Cc1cc(Cl)c(O)c(Cl)c1 [GW406108X] | 35%
NS(=O)(=O)c1ccc(Nc2ncc(-c3ccccc3)o2)cc1 [GW572399X] | 100%
COc1cc2ncn(-c3cc(O[C@H](C)c4ccccc4Cl)c(C(N)=O)s3)c2cc1OC [GSK237701A] | 87%
Nc1ncnc2occ(-c3ccc(NC(=O)Nc4cc(C(F)(F)F)ccc4F)cc3)c12 [GW770249X] | 66%
NS(=O)(=O)c1ccc(N/N=C2\C(=O)Nc3ccc(C(=O)NCCc4c[nH]cn4)cc32)cc1 [GW300660X] | 72%
